A selection: hits, their analogues and other compounds. The true share with any hit is near 2.8%.
HIF-2a block = HIF-2a reporter inhibitors, primary screen, luminescence, 786-0 RCC cells | 786-0 RCC cells HIF-2a reporter, luciferase luminescence, overnight | inhibition, % at 18.8 µM | 0.72% of 360,000 active;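 active = inhibition of the luminescence signal of 40% or more relative to plate controls, in a single-dose primary screen at 18.75 µM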
Peg3 promoter = Peg3 promoter-driven luciferase inhibitors, primary screen, cell-based, HeLa, luciferase luminescence; HeLa PEG-Prom luciferase reporter, overnight; inhibition, % at 20 µM; 1.7% of 360,000 active;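 active = inhibition of at least 50% at 20 µM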
MITF TRPM1 inh = inhibitors of MITF-dependent TRPM1 promoter reporter, primary screen, cell-based, SK-MEL-5, single point, luciferase. SK-MEL-5 TRPM1 promoter luciferase, 24 h. 0.83% of 330,000 active. inhibition, % at 12.5 µM;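 active = mean inhibition across replicates of 60% or more, whatever share of single replicates reaches that level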
KKLEB tox = cytotoxicity in KKLEB CF airway cells, primary screen, cytotoxicity control for CF NF-kB inhibitor project, cell-based, uHTS, fluorescence assay plates; KKLEB CF airway cells viability, ATPlite luminescence, overnight; active compounds read low; cells stimulated with P. aeruginosa culture filtrate; activity change (cytotoxicity), % at 5 µM; 0.36% of 360,000 active;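 active = corrected activity change at or below -50% at 5 µM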
CF NFkB block = inhibitors of PAF-induced NF-kB signaling, primary screen, cell-based, GFP fluorescence, uHTS; KKLEB NF-kB-GFP reporter, GFP fluorescence overnight; inhibition, % at 5 µM; 0.86% of 360,000 active; AID 588850, 2011;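 active = at least 50% inhibition at 5 µM, scaled per plate between neutral and stimulator controls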;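 note: PAF is a Pseudomonas aeruginosa culture filtrate used as stimulus; plate controls were PAF-stimulated DMSO wells for no effect and unstimulated DMSO wells for full effect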
Shn3 inh set2 = reduction of Shn3 3'UTR firefly luciferase signal, primary screen, Schnurri-3 inhibitor project, cell-based, Clone20 osteoblasts, set 2 | Clone20 osteoblast Shn3 3'UTR firefly luciferase, 24 h | inhibition, % at 12.5 µM | 0.52% of 360,000 active;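 active = mean inhibition of at least 75% with every replicate also reaching 75%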;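 note: 0% = median of neutral control wells and 100% = pilot-screen positive control compound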
CF NFkB conf = inhibitors of PAF-induced NF-kB signaling, retest, confirmation, cell-based, GFP fluorescence, single concentration. shares compounds with CF NFkB block. KKLEB CF airway cells, overnight. inhibition, % at 5 µM. 64% of 1,300 active. AID 602472, 2012; in the data active = inhibition above about 40%;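 note: stimulus PAF is a Pseudomonas aeruginosa filtrate and not platelet activating factor; plate controls were DMSO wells with stimulus for no effect and unstimulated DMSO wells for full effect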
* marks the source's active call; other numbers are inactive results; ? = inconclusive; . = no result given.

SMILES | HIF-2a block | Peg3 promoter | MITF TRPM1 inh | KKLEB tox | CF NFkB block | Shn3 inh set2 | CF NFkB conf
O=C1CCCCCN1C(=O)c1ccccc1 | -1.7 | 5.4 | -1.8 | -4.4 | 9.7 | -4.2 | .
CCN(CC)c1ccc(C2Nc3cccc4cccc(c34)N2)cc1 | -42.6 | -88.2 | -58.1 | 12.9 | -26.5 | -49.8 | .
Cc1ccc(C)c(C(=O)CSc2nc(C)cc(=O)[nH]2)c1 | -3.1 | 3.1 | 1.4 | -12.8 | -15.7 | 15.6 | .
COc1ccc(-c2nc3c(c(=O)[nH]c(=O)n3Cc3ccccc3)n2CCO)cc1 | 15.4 | 7.2 | 2.5 | -2.5 | 4.3 | -24.1 | .
N#Cc1ccsc1NC(=O)c1ccc(Cl)c([N+](=O)[O-])c1 | -104.9 | -163.7 | -13.6 | -25.4 | 50.3* | -36.0 | 68.2*
CCOC(=O)C1=C(CC)Nc2ccccc2N=C1NC(=O)Nc1ccc(Cl)c(Cl)c1 | -71.9 | -15.5 | -1.6 | -24.7 | 56.1* | 22.9 | 100.8*
CCN(C(=O)c1cc(S(=O)(=O)N2CCCCC2)c[nH]1)c1ccc(OC)cc1 | 13.0 | 12.6 | -8.1 | -11.9 | 50.4* | 9.6 | 45.8*
COc1ccc(-c2cncnc2-c2ccc(OC)cc2O)cc1 | 19.1 | 7.6 | -6.3 | -8.8 | 61.9* | 0.5 | 82.9*
CN1CCN(S(=O)(=O)c2cccc(C(=O)NCc3ccc(Cl)cc3)c2)CC1 | -13.7 | 30.1 | -2.4 | -1.8 | 0.3 | -5.1 | .
COc1ccc(C2CNC(=O)C2)cc1OC1CCCC1 (stereo not given) | 3.8 | -9.5 | -11.9 | -14.2 | 52.3* | -10.5 | 54.6*
CCCCOc1cc(NCc2ccccc2)c2ncn(C(C)C)c2c1 | 0.8 | 10.3 | 4.4 | -8.3 | 60.0* | -3.0 | 22.1
Cc1ccc(-c2onc3ccc(C(=O)/C=C/N(C)C)cc23)cc1 | -38.6 | -27.9 | -10.3 | -3.3 | 67.9* | 3.8 | 46.8*
Cc1ccc(S(=O)(=O)N(C(=O)c2ccncc2)c2ccc(OC(=O)c3ccncc3)c3ccccc23)cc1 | 20.4 | 0.3 | 11.2 | -0.4 | 26.6 | -14.6 | .
CCC(CO)Oc1cc(NCc2ccc(C(C)(C)C)cc2)c2ncn(C(C)C)c2c1 (stereo not given) | 20.4 | 18.9 | 1.3 | 1.1 | 50.8* | 64.7 | 29.3
O=C(NNC(=S)Nc1cccc(C(F)(F)F)c1)c1cccc(Cl)c1 | -56.4 | -11.1 | 6.2 | -26.0 | 50.7* | 3.9 | 76.6*
O=C(NCC1CCCO1)c1ccc2[nH]c3c(c2c1)CCCC3 (stereo not given) | -171.2 | -150.6 | -45.8 | -14.3 | 23.4 | -48.6 | .
O=C(Nc1ccc(S(=O)(=O)N2CCOCC2)cc1)c1cccc(Br)c1 | 17.1 | -4.6 | 2.4 | -5.9 | -8.7 | 15.8 | .
C/C(=N/NC(=O)c1ccco1)c1ccc(NC(=O)c2ccc(F)cc2)cc1 | -168.7 | -285.6 | -44.3 | 2.3 | 2.1 | -47.8 | .
CN1C/C(=C/c2ccncc2)C(=O)/C(=C/c2ccncc2)C1 | 18.2 | 5.6 | 8.5 | 7.3 | -2.1 | -1.7 | .
CSCCC(NC(=O)COc1ccccc1)C(=O)NCC1COc2ccccc2O1 (stereo not given) | 2.3 | 19.6 | 3.4 | 4.0 | 1.9 | -16.6 | .
COc1ccccc1Cc1c(-c2ccc(F)cc2)nc2c(C)cc(Br)cn12 | -51.5 | 31.9 | . | 4.1 | 60.2* | -6.4 | 15.6
COc1cc(OC)c(OC)cc1CNC(=O)c1cccc(S(=O)(=O)N2CCc3ccccc3C2)c1 | 13.2 | 10.4 | 26.4 | -12.5 | 15.2 | ? | .
O=C(CCn1nc(-c2ccc(Cl)cc2)ccc1=O)N1CCN(c2ccccc2)CC1 | 18.9 | 10.5 | 1.1 | -1.2 | 18.4 | 14.8 | .
COc1ccc(-c2csc(NC3OC(=O)c4c3ccc(OC)c4OC)n2)cc1OC (stereo not given) | 13.6 | 60.1* | 23.2 | -13.0 | 77.3* | . | 87.2*
Cc1ccc2c(c1)C(=O)C(=O)N2Cc1ccc(Cl)cc1 | -5.2 | -24.3 | 13.7 | -12.5 | 53.5* | -15.2 | 32.9
SMILES | HIF-2a block | Peg3 promoter | MITF TRPM1 inh | KKLEB tox | CF NFkB block | Shn3 inh set2 | CF NFkB conf
COc1cccc(NC(=O)CN(C)CC(=O)Nc2ccc(C)c([N+](=O)[O-])c2)c1 | 1.8 | 7.5 | -15.0 | 0.3 | 65.7* | 38.1 | 75.7*
Cc1cnc(C(=O)Nc2ccc(C)c(S(=O)(=O)N3CCCCCC3)c2)cn1 | 12.0 | 4.4 | 7.4 | 8.5 | -11.5 | 13.0 | .
CCCCn1c(N)c(N(CCOC)C(=O)COC(=O)COc2ccccc2C#N)c(=O)[nH]c1=O | -0.8 | 2.5 | 11.3 | 5.0 | -19.0 | -24.6 | .
O=[N+]([O-])c1c(NCCCO)cc(N2CCCCCC2)c2nonc12 | 10.3 | 22.2 | -4.2 | 4.2 | -8.9 | 28.2 | .
Cc1cccc(N(CC(=O)NC2CCCC2)C(=O)CCC(=O)Nc2ccccn2)c1 | 6.7 | 2.8 | 11.4 | -1.5 | 2.4 | 9.6 | .
Oc1c(C(c2ccccc2)N2CCOCC2)ccc2ccccc12 (stereo not given) | 9.9 | 55.7* | 15.5 | -44.4 | 79.0* | 10.9 | -12.7
O=C(COC(=O)c1ccc2[nH]c3c(c2c1)CCCC3)Nc1ccccc1Cl | -11.9 | 19.0 | -14.5 | -38.3 | 56.3* | -1.1 | 54.0*
CCc1c(C)sc(NC(=O)c2cc(-c3ccc(OC)c(OC)c3)on2)c1C#N | 10.8 | 6.1 | -10.9 | 3.5 | 0.2 | 23.8 | .
COc1ccccc1/C=N\NC(=O)c1c(C)nc2ccc(Cl)cn12 | 15.6 | 14.8 | -4.3 | 4.1 | -2.4 | 8.5 | .
COc1ccccc1/C=C1\SC(=S)N(CCC(=O)NNC(=O)c2ccccc2O)C1=O | 26.5 | 30.6 | 23.5 | -26.8 | 1.6 | -1.0 | .
COc1ccc(NC(=O)CC(C)NCCCN2CCCC2=O)cc1 (stereo not given) | 3.8 | 7.4 | -0.2 | 12.8 | -3.2 | -6.8 | .
COc1ccccc1Cc1c(-c2cccc(Br)c2)nc2c(C)cc(Br)cn12 | -173.0 | -24.0 | . | -6.3 | 55.1* | -9.1 | 5.4
CCOc1ccccc1N1CCN(c2nc3ccccc3nc2C(C#N)C(=O)OC)CC1 (stereo not given) | 22.3 | 41.6 | 3.9 | -7.0 | 90.0* | -7.3 | 46.8*
COc1cccc(NC(=O)Nc2nnc(CC(=O)Nc3ccccc3)s2)c1 | 10.4 | -9.9 | -15.6 | -2.9 | 57.2* | -4.5 | 72.5*
COc1ccc(CN(C(=O)CSc2nnc(-c3c[nH]c4ccccc34)o2)c2ccc(F)cc2)cc1OC | -175.9 | 107.0* | -0.3 | -8.0 | 62.9* | 80.3 | 67.8*
CN(C)CCCN(C(=O)c1ccc(Br)s1)c1nc2cc3c(cc2s1)OCCO3 | -52.5 | -25.2 | 17.2 | -7.6 | -5.3 | -16.5 | .

Screening data as filed in PubChem BioAssay.
